PubChem BioAssay
For part of these data: Measured potencies and affinities stand elsewhere. Active and inactive are the calls of the source. Unless noted, how the calls were made is not given here.

What was measured:
[1] = antimalarial activity against Dd2 strain (AID 2302;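 active means growth inhibition above 50% at the single 2 µM test dose, taken to imply half-maximal potency below 2 µM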;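 further: 0% = DMSO untreated growth and 100% = chloroquine plus artemisinin killed control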); conditions: P. falciparum Dd2 in RBCs, LDH growth readout, 72 h; at 2 µM; stronger effect = higher value
[2] = human hepatoma cell viability loss – ATP luminescence, cytotoxicity control for P. falciparum antimalarial project, primary screen (AID 2303;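 active means inhibition above 50%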;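 further: 0% = DMSO wells and 100% = digitonin-killed cells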); conditions: HepG2 viability, 24-48 h, at 10 µM, stronger effect = higher value
[3] = biological target: L-lactate dehydrogenase (Plasmodium falciparum (isolate CDC / Honduras)) (UniProt Q27743); experiment: PfLDH activity inhibition – cell lysate, 3D7 strain, counter-screen for P. falciparum growth inhibition project (AID 2304);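 further: 0% = vehicle and 100% = reference inhibitor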; conditions: P. falciparum 3D7 crude extract, LDH APAD/NBT absorbance; at 2 µM; stronger effect = higher value
Chain of L-lactate dehydrogenase (Plasmodium falciparum (isolate CDC / Honduras)) (Q27743 whole entry, looked up): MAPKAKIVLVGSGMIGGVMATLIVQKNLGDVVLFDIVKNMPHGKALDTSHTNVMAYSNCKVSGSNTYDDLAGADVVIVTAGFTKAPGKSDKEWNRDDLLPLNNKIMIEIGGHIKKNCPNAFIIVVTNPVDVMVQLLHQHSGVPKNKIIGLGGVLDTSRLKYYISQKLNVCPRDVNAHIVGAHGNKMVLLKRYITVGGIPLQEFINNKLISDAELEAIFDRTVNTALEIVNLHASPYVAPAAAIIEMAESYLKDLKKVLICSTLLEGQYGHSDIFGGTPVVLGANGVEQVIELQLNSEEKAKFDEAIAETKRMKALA

[4] = inhibition of 3D7 malaria parasite growth – strain 3D7 (AID 2306);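 further: 0% = DMSO wells and 100% = chloroquine plus artemisinin control wells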; conditions: P. falciparum 3D7 erythrocytic growth, LDH absorbance, 72 h; at 2 µM; stronger effect = higher value
[5] = biological target: Calcium-dependent protein kinase 1 (Plasmodium falciparum (isolate 3D7)) (UniProt P62344); experiment: PfCDPK1 kinase inhibitors, biochemical, TCAMS library (AID 1159585; cut-off not given, nearly all actives have IC50 up to about 0.98 µM;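 further: inhibitors leave more ATP so luminescence rises with inhibition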); conditions: recombinant PfCDPK1, Kinase-Glo ATP depletion luminescence
Chain of Calcium-dependent protein kinase 1 (Plasmodium falciparum (isolate 3D7)) (P62344 whole entry, looked up): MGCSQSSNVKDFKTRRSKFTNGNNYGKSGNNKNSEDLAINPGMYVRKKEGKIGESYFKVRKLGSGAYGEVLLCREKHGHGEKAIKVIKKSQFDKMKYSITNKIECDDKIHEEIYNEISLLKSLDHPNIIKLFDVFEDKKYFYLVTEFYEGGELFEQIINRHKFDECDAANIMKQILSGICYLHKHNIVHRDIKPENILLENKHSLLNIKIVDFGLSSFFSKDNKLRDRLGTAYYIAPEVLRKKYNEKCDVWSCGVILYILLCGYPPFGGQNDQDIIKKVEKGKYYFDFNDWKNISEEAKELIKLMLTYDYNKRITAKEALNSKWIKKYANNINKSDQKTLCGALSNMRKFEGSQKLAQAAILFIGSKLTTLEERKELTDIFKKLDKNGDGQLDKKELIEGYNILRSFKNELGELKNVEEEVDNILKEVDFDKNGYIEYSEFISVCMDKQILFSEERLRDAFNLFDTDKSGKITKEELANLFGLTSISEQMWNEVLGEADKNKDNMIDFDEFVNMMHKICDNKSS

[6] = biological target: Plasmodium falciparum protein kinase 6 (PK6, PF3D7_1337100) (UniProt Q8IDW1); experiment: PfPK6 kinase inhibitors, biochemical, TCAMS library (AID 1159586); conditions: recombinant PfPK6, Kinase-Glo ATP depletion luminescence
Chain of Plasmodium falciparum protein kinase 6 (PK6, PF3D7_1337100) (Q8IDW1 1-305): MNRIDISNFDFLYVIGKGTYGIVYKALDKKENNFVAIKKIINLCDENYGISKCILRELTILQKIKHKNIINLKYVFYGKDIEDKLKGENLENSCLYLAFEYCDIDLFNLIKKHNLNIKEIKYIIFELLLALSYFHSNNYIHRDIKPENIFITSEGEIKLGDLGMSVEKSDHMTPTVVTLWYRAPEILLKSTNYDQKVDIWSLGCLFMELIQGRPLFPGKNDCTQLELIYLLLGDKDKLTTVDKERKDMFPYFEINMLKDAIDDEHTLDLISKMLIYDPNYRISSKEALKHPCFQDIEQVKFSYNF

[7] = biological target: Protein kinase 7 (PK7), Plasmodium falciparum 3D7 (PF3D7_0213400) (UniProt Q7YTF7); experiment: inhibition of Plasmodium PK7 catalytic activity – biochemical, TCAMS antimalarial set, Kinase-Glo luminescence (AID 1159587); conditions: recombinant PfPK7, Kinase-Glo ATP depletion luminescence
Chain of Protein kinase 7 (PK7), Plasmodium falciparum 3D7 (PF3D7_0213400) (Q7YTF7 1-343): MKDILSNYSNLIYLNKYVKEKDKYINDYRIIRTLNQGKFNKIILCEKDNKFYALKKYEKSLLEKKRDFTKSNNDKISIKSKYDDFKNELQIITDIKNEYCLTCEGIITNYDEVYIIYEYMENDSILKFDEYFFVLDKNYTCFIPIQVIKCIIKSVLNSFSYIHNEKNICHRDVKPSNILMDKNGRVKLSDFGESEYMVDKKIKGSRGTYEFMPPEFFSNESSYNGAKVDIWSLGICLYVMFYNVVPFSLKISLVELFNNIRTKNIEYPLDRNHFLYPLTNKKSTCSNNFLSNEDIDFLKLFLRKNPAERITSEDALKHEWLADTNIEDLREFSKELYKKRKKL

[8] = biological target: Calcium-dependent protein kinase 4 (Plasmodium falciparum (isolate 3D7)) (UniProt Q8IBS5); experiment: PfCDPK4 kinase inhibitors, biochemical, TCAMS library (AID 1159588; cut-off not given, nearly all actives have IC50 up to about 0.91 µM); conditions: recombinant PfCDPK4, Kinase-Glo ATP depletion luminescence
Chain of Calcium-dependent protein kinase 4 (Plasmodium falciparum (isolate 3D7)) (Q8IBS5 whole entry, looked up): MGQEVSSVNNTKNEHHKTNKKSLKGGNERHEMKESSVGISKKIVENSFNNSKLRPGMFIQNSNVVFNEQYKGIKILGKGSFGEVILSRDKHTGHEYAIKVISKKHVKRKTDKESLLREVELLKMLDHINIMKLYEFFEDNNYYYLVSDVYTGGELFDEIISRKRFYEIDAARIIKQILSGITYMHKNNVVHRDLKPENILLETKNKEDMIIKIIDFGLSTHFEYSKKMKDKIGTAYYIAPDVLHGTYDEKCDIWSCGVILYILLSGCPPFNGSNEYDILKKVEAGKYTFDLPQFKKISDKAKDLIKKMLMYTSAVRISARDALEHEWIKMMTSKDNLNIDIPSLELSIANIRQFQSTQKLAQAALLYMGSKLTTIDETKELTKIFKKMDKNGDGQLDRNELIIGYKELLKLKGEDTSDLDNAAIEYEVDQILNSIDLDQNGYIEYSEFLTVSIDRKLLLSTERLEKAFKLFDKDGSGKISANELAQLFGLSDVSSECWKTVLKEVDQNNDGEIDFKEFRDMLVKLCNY

Cc1cc(NN=CC=Cc2ccccc2)c2ccc(F)cc2n1
active: growth inhibition [4] 100%
inactive: growth inhibition [1] 30% | inhibition [2] 14% | inhibition [3] -3% | outcome [5] | outcome [6] | outcome [7] | outcome [8]

CN(C)CCNCc1nc(-c2ccc3c(Nc4ccc(Cl)cc4F)ccnc3c2)cs1
inactive: inhibition [2] -2% | inhibition [3] -9% | outcome [5] | outcome [6] | outcome [7] | outcome [8]
active: growth inhibition [1] 100% | growth inhibition [4] 101%

Cc1cc(N2CCC(N(C)C)C2)nc(Nc2ccc(Cl)cc2)n1 (configuration not stated)
inactive: growth inhibition [1] 17% | inhibition [2] 11% | inhibition [3] 2% | outcome [5] | outcome [6] | outcome [7] | outcome [8]
active: growth inhibition [4] 99%

c1ccc2[nH]c(-c3ccc(-c4ccc(CNCCc5ccncc5)cc4)s3)nc2c1
inactive: inhibition [2] 28% | inhibition [3] -6% | outcome [5] | outcome [6] | outcome [7] | outcome [8]
active: growth inhibition [1] 98% | growth inhibition [4] 101%

O=S(=O)(NCCN1CCCC1)c1ccc(-c2ccccc2CNC2Cc3ccccc3C2)cc1
active: growth inhibition [1] 67% | growth inhibition [4] 95%
inactive: inhibition [2] 19% | inhibition [3] -9% | outcome [5] | outcome [6] | outcome [7] | outcome [8]

COc1ccc(CN(C)CCCc2ccc(NC(=O)c3cc4ccccc4[nH]3)cc2)cc1OC
active: growth inhibition [4] 97%
inactive: growth inhibition [1] 31% | inhibition [2] 39% | inhibition [3] -5% | outcome [5] | outcome [6] | outcome [7] | outcome [8]

CCCOc1ccc(-c2nonc2NC(=O)c2ccccc2OC)cc1OCCC
inactive: inhibition [2] 23% | inhibition [3] -1% | outcome [5] | outcome [6] | outcome [7] | outcome [8]
active: growth inhibition [1] 82% | growth inhibition [4] 98%

Cc1nc(Nc2ccc(C)c(Cl)c2)c2c(C)noc2n1
active: growth inhibition [1] 72% | growth inhibition [4] 94%
inactive: inhibition [2] 0% | inhibition [3] 0% | outcome [5] | outcome [6] | outcome [7] | outcome [8]

NOCCCCOc1ccc(Cl)cc1
inactive: growth inhibition [1] -1% | inhibition [2] 2% | inhibition [3] -4% | outcome [5] | outcome [6] | outcome [7] | outcome [8]
active: growth inhibition [4] 98%

COc1cc2nc(Nc3ccc(C)cc3)nc(Nc3ccc(C)cc3)c2cc1OC
active: growth inhibition [1] 100% | inhibition [2] 99% | growth inhibition [4] 101%
inactive: inhibition [3] -1% | outcome [5] | outcome [6] | outcome [7] | outcome [8]

CS(=O)(=O)c1ccc(CNCc2cccc(-c3cccc(-c4nc5ccc(C(F)(F)F)cc5[nH]4)c3)c2)cc1
inactive: inhibition [2] 5% | inhibition [3] 2% | outcome [5] | outcome [6] | outcome [7] | outcome [8]
active: growth inhibition [1] 96% | growth inhibition [4] 103%

N#Cc1cccc(NC(=O)Nc2cccc(-c3cccc(-c4nc5ccccc5[nH]4)c3)c2)c1
inactive: inhibition [2] 46% | inhibition [3] 3% | outcome [5] | outcome [6] | outcome [7] | outcome [8]
active: growth inhibition [1] 96% | growth inhibition [4] 100%

O=C(Nc1ccc(-c2oc(C(=O)NCCc3cccc(Cl)c3)cc2-c2ccncc2)cc1)Nc1cccc(Cl)c1
active: growth inhibition [1] 84% | growth inhibition [4] 99%
inactive: inhibition [2] 13% | inhibition [3] -1% | outcome [5] | outcome [6] | outcome [7] | outcome [8]

COc1ccc(CNC(=O)c2cc3c(=O)n4ccccc4nc3n(CCc3ccccc3)c2=N)cc1
active: growth inhibition [4] 99%
inactive: growth inhibition [1] 22% | inhibition [2] 26% | inhibition [3] -4% | outcome [5] | outcome [6] | outcome [7] | outcome [8]

O=C(Nc1ccc(-c2ccccc2)c(OCCN2CCNCC2)c1)c1ccc(-c2ccc(Cl)cc2)cc1
active: inhibition [2] 92% | growth inhibition [4] 96%
inactive: growth inhibition [1] 31% | inhibition [3] -8% | outcome [5] | outcome [6] | outcome [7] | outcome [8]

Cc1ccc(F)cc1S(=O)(=O)Nc1cccc(CCN2CCC(N3CCCCC3)CC2)c1
active: growth inhibition [4] 96%
inactive: growth inhibition [1] 9% | inhibition [2] 15% | inhibition [3] 5% | outcome [5] | outcome [6] | outcome [7] | outcome [8]

Cc1cc(NC(=O)NCCN2CCC(NS(=O)(=O)c3ccc(Br)cc3)C2)c2ccccc2n1 (configuration not stated)
active: growth inhibition [1] 51% | growth inhibition [4] 99%
inactive: inhibition [2] 9% | inhibition [3] 0% | outcome [5] | outcome [6] | outcome [7] | outcome [8]

CCCCNc1c(C(=O)OCC)c(C)nc2c1[nH]c1ccccc12
inactive: inhibition [2] -3% | inhibition [3] 3% | outcome [5] | outcome [6] | outcome [7] | outcome [8]
active: growth inhibition [1] 58% | growth inhibition [4] 100%

Cc1ccc(-n2c(=O)c3c(n4c(SC(C)C)nnc24)-c2ccccc2CC32CCCCC2)cc1
inactive: inhibition [2] 8% | inhibition [3] 0% | outcome [5] | outcome [6] | outcome [7] | outcome [8]
active: growth inhibition [1] 88% | growth inhibition [4] 95%

CCOC(=O)c1sc(C(C)Nc2ccccc2)nc1-c1ccccc1 (configuration not stated)
inactive: inhibition [2] -8% | inhibition [3] 5% | outcome [5] | outcome [6] | outcome [7] | outcome [8]
active: growth inhibition [1] 91% | growth inhibition [4] 95%

CCCc1cc(C(C)=O)ccc1OCCCON1C(N)=NC(N)=NC1(C)C
active: growth inhibition [1] 96% | inhibition [2] 61% | growth inhibition [4] 96%
inactive: inhibition [3] 4% | outcome [5] | outcome [6] | outcome [7] | outcome [8]

CN(C)CC(=O)Nc1ccc(Nc2nccc(NCC(O)c3ccccc3)n2)cc1 (configuration not stated)
inactive: growth inhibition [1] 2% | inhibition [2] -2% | inhibition [3] -4% | outcome [5] | outcome [6] | outcome [7] | outcome [8]
active: growth inhibition [4] 95%

COc1ccc2nc3cc(Cl)ccc3c(N)c2c1
active: growth inhibition [1] 100% | inhibition [2] 100% | growth inhibition [4] 102%
inactive: inhibition [3] -5% | outcome [5] | outcome [6] | outcome [7] | outcome [8]

O=C(NCc1cccc(C(F)(F)F)c1)c1ccc(-c2nc3cc(F)c(F)cc3[nH]2)cc1
inactive: growth inhibition [1] 7% | inhibition [2] -1% | inhibition [3] 4% | outcome [5] | outcome [6] | outcome [7] | outcome [8]
active: growth inhibition [4] 97%

COc1cc(Nc2nccc(N3CCC(NC(=O)c4cccc(NC(C)=O)c4)C3)n2)cc(OC)c1OC (configuration not stated)
inactive: inhibition [2] 9% | inhibition [3] -6% | outcome [5] | outcome [6] | outcome [7] | outcome [8]
active: growth inhibition [1] 68% | growth inhibition [4] 98%

Nc1c2ccccc2nc2cc(C(F)(F)F)ccc12
active: growth inhibition [4] 101%
inactive: growth inhibition [1] 49% | inhibition [2] 8% | inhibition [3] 1% | outcome [5] | outcome [6] | outcome [7] | outcome [8]

COc1ccc(NC(=O)/C=C/c2cc(F)cc(C(F)(F)F)c2)cc1OCCN(C(C)C)C(C)C
inactive: growth inhibition [1] 21% | inhibition [2] 18% | inhibition [3] -3% | outcome [5] | outcome [6] | outcome [7] | outcome [8]
active: growth inhibition [4] 97%

CN(C(=O)c1ccccc1)[C@@H]1c2cc(C#N)ccc2OC(C)(C)[C@H]1O
inactive: growth inhibition [1] 4% | inhibition [2] 8% | inhibition [3] -3% | outcome [5] | outcome [6] | outcome [7] | outcome [8]
active: growth inhibition [4] 97%

CC(CN1CCN(C)CC1)C(=O)Nc1ccc(-c2cccc(-c3nc4ccccc4[nH]3)c2)cc1 (configuration not stated)
inactive: inhibition [2] 4% | inhibition [3] 3% | outcome [5] | outcome [6] | outcome [7] | outcome [8]
active: growth inhibition [1] 81% | growth inhibition [4] 94%

Clc1ccc(CNc2nc(NCCc3cnc[nH]3)nc(NC3CCCCC3)n2)cc1
active: growth inhibition [4] 100%
inactive: growth inhibition [1] 1% | inhibition [2] -5% | inhibition [3] -3% | outcome [5] | outcome [6] | outcome [7] | outcome [8]

Oc1ccc(CCNc2nc(NCCOc3ccccc3-c3ccccc3)nc(N3CCNCC3)n2)cc1
active: growth inhibition [4] 93%
inactive: growth inhibition [1] 17% | inhibition [2] 22% | inhibition [3] -1% | outcome [5] | outcome [6] | outcome [7] | outcome [8]

CCC(C)(C)c1ccc2nc(N)nc(N)c2c1C
inactive: inhibition [3] 1% | outcome [5] | outcome [6] | outcome [7] | outcome [8]
active: growth inhibition [1] 82% | inhibition [2] 62% | growth inhibition [4] 91%

CN1CCN(c2ccnc3ccc(NC(=O)Nc4ccc(-c5ccncc5)c(C(F)(F)F)c4)cc23)CC1
inactive: inhibition [2] 12% | inhibition [3] 6% | outcome [5] | outcome [6] | outcome [7] | outcome [8]
active: growth inhibition [1] 99% | growth inhibition [4] 99%

Cc1ccc(CN2CCCN(Cc3ccc(C(=O)Nc4ccc(Cl)cc4)cc3)CC2)s1
inactive: growth inhibition [1] 5% | inhibition [3] 3% | outcome [5] | outcome [6] | outcome [7] | outcome [8]
active: inhibition [2] 53% | growth inhibition [4] 85%

O=C(Nc1ccc2c(c1)CCC2)N[C@H]1CCN(CCCCCNC(=O)[C@@H]2C[C@H]2c2ccc(Cl)c(Cl)c2)C1
inactive: growth inhibition [1] -3% | inhibition [2] 37% | inhibition [3] 2% | outcome [5] | outcome [6] | outcome [7] | outcome [8]
active: growth inhibition [4] 86%

OC1CCCN(Cc2cccc(-c3ccc(-c4nc5ccccc5[nH]4)cc3)c2)C1 (configuration not stated)
inactive: growth inhibition [1] 16% | inhibition [2] 25% | inhibition [3] -2% | outcome [5] | outcome [6] | outcome [7] | outcome [8]
active: growth inhibition [4] 85%

CCOC(=O)c1ccc(OCCCCCCOc2ccc(Br)cc2)cc1
active: growth inhibition [4] 98%
inactive: growth inhibition [1] -2% | inhibition [2] 12% | inhibition [3] -4% | outcome [5] | outcome [6] | outcome [7] | outcome [8]

c1ccc(CN2CCC(Nc3ccc(-c4cn[nH]c4-c4ccccn4)nc3)CC2)cc1
active: growth inhibition [4] 97%
inactive: growth inhibition [1] 23% | inhibition [2] 1% | inhibition [3] -5% | outcome [5] | outcome [6] | outcome [7] | outcome [8]

O=[N+]([O-])c1ccccc1C=NNc1c2c(nc3ccccc13)CCCC2
active: growth inhibition [1] 99% | growth inhibition [4] 97%
inactive: inhibition [2] -2% | inhibition [3] -3% | outcome [5] | outcome [6] | outcome [7] | outcome [8]
